Among the data in PubChem BioAssay (NCI) are growth values, retold here.

Test systems include RPMI-8226 leukemia; OVCAR-8 ovarian; OVCAR-5 ovarian; OVCAR-4 ovarian; SK-OV-3 ovarian; OVCAR-3 ovarian; NCI/ADR-RES ovarian; T-47D breast; BT-549 breast; MDA-MB-435 melanoma; SW-620 colon; MCF7 breast; HCT-116 colon; HCC-2998 colon; KM12 colon; IGROV1 ovarian; HS 578T breast.
Holding throughout (experiment): NCI-60 one-dose screen, 48 h (100 = growth as untreated, 0 = no growth, -100 = all killed)
What all share (settings): 10 µM

Structures are written as SMILES. About 83,000 compounds went through this panel and 20% of them were active in at least one assay; those are over-represented in the sample as a whole.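 Results are percent growth after 48 hours of single-concentration exposure. 100 means growth as in untreated cells, lower positive values show inhibition; negative values down to -100 show cell death.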 Unmarked numbers belong to inactive results. Active and inactive are the calls of the source. How the source made its calls: active means growth percent below 10; inactive means the rest.

Regarding `O=C(/C=C/c1nnc2n(Cc3ccccc3)c(=O)c3c4c(sc3n12)CCCC4)c1ccccc1`, the growth in the assay with RPMI-8226 leukemia is 1.69% (active); in the assay with OVCAR-8 ovarian, 19.3%; in the assay on OVCAR-5 ovarian, 115%; in the assay on OVCAR-4 ovarian, 112%; in the assay with SK-OV-3 ovarian, 108%; in the assay on OVCAR-3 ovarian, 68.4%. For the same compound, the growth in the assay on NCI/ADR-RES ovarian was 85.8%; with T-47D breast, -39.2% (active); with BT-549 breast it was 82.4%; with MDA-MB-435 melanoma, 93.2%; in the assay with SW-620 colon it was 9.38% (active); with MCF7 breast it was 64.3%. Also, the growth is 44.1% in the assay with HCT-116 colon, 87.8% with HCC-2998 colon and 55.2% in the assay with KM12 colon.
For the compound `Cc1cn(C(=O)/C(Cl)=C(/Cl)C(=O)O)c2ccccc12`, the growth was 82.4% in the assay on RPMI-8226 leukemia; 110% in the assay with OVCAR-8 ovarian; 103% in the assay with OVCAR-5 ovarian; 101% in the assay with OVCAR-4 ovarian; 95.8% with SK-OV-3 ovarian; 66.1% with IGROV1 ovarian. Moreover, the growth with OVCAR-3 ovarian is 104%; with HS 578T breast, 97.8%; with NCI/ADR-RES ovarian, 104%; in the assay on T-47D breast it was 101%; with BT-549 breast it was 111%; with SW-620 colon it was 104%. The growth with MCF7 breast was 108%; with HCT-116 colon, 105%; in the assay on HCC-2998 colon it was 108%; in the assay on KM12 colon it was 108%.
With `O=C(/C=C/c1ccc(Cl)cc1)c1ccc(Br)cc1`, the growth with RPMI-8226 leukemia is 28.1%; with OVCAR-8 ovarian, 103%; with OVCAR-5 ovarian, 91.8%; in the assay on OVCAR-4 ovarian, 92.5%; with SK-OV-3 ovarian, 100%; in the assay with IGROV1 ovarian, 88.2%. Also, the growth was 100% in the assay with OVCAR-3 ovarian; 124% in the assay on HS 578T breast; 101% with NCI/ADR-RES ovarian; 79.7% in the assay on T-47D breast; 102% with BT-549 breast; 99.1% in the assay with MDA-MB-435 melanoma. Also, the growth in the assay with SW-620 colon is 102%; with MCF7 breast, 26.3%; with HCT-116 colon it was 75.5%; in the assay on KM12 colon it was 93.8%.
As for `CCCCN(CCCC)c1ccc(C(=NC(C)CCCN(CC)CC)c2ccc(N(C)C)cc2)cc1` (stereo unspecified), the growth in the assay on RPMI-8226 leukemia was -43.6% (active); in the assay on OVCAR-8 ovarian it was -49% (active); in the assay on OVCAR-5 ovarian it was -6.48% (active); in the assay with OVCAR-4 ovarian, -13.5% (active); in the assay with SK-OV-3 ovarian it was -70.9% (active); in the assay with OVCAR-3 ovarian, -47.7% (active). The growth in the assay with HS 578T breast was -49.8% (active); with NCI/ADR-RES ovarian it was -51% (active); with T-47D breast, -55.8% (active); in the assay with BT-549 breast it was -27.2% (active); in the assay with MDA-MB-435 melanoma it was -87.5% (active); in the assay on SW-620 colon it was -66.7% (active). Besides, the growth in the assay with MCF7 breast was -80.9% (active); with HCT-116 colon it was -81.5% (active); in the assay with HCC-2998 colon it was -59% (active); in the assay with KM12 colon, -14.3% (active).
For `O/N=C1\CCC2CCCCC2C1` (stereo unspecified), the growth with RPMI-8226 leukemia was 104%; in the assay with OVCAR-8 ovarian it was 112%; with OVCAR-4 ovarian, 97.8%; in the assay on SK-OV-3 ovarian, 105%; in the assay with IGROV1 ovarian it was 105%; in the assay on OVCAR-3 ovarian it was 111%. The growth in the assay on HS 578T breast is 108%; with NCI/ADR-RES ovarian it was 109%; with T-47D breast, 94%; with BT-549 breast, 105%; in the assay with MDA-MB-435 melanoma it was 104%; in the assay on SW-620 colon, 109%. In addition, the growth in the assay with MCF7 breast is 93%; in the assay with HCT-116 colon it was 103%; in the assay with HCC-2998 colon, 106%; with KM12 colon it was 106%.
On to `CCOC(=O)c1cc2c(n1Cc1cccc(OC)c1)-c1oncc1CC2`, for which the growth in the assay on RPMI-8226 leukemia was 37%; in the assay with OVCAR-8 ovarian, 41.7%; in the assay on OVCAR-5 ovarian it was 73%; with OVCAR-4 ovarian it was 69.1%; in the assay on SK-OV-3 ovarian, 29.7%; with IGROV1 ovarian it was 19.6%. The growth in the assay with OVCAR-3 ovarian was -16.4% (active); with HS 578T breast, -15.6% (active); with NCI/ADR-RES ovarian, 6.41% (active); with T-47D breast, 38.9%; in the assay with BT-549 breast, 28.3%; in the assay on MDA-MB-435 melanoma, -23.5% (active). For the same compound, the growth in the assay with SW-620 colon is 23%; with MCF7 breast, 14.1%; with HCT-116 colon, 14.9%; with HCC-2998 colon, 58.6%; with KM12 colon it was 32.5%.
`COc1ccc(-c2nsc3c2NC(=O)CC3c2cccc(Cl)c2)cc1` (stereo unspecified): the growth with RPMI-8226 leukemia is 12.4%; with OVCAR-8 ovarian, 33.7%; in the assay on OVCAR-5 ovarian, 32.8%; in the assay with OVCAR-4 ovarian it was 53.2%; in the assay with SK-OV-3 ovarian, 3.46% (active); in the assay with IGROV1 ovarian, 39.2%. Also, the growth is 11.4% in the assay with OVCAR-3 ovarian; 37.6% in the assay on HS 578T breast; 15.7% with NCI/ADR-RES ovarian; 35.3% in the assay with T-47D breast; 36.5% with BT-549 breast; 25.7% in the assay with SW-620 colon. Further, the growth in the assay with MCF7 breast was 17%; in the assay on HCT-116 colon it was 23.8%; with HCC-2998 colon, 43.5%; in the assay with KM12 colon, 34.6%.
For `COc1ccc(-c2ccccc2)cc1C(=O)c1ccc(-c2ccccc2)cc1`, the growth with OVCAR-8 ovarian was 93.1%; with OVCAR-5 ovarian, 87.8%; in the assay with OVCAR-4 ovarian it was 96.3%; in the assay with SK-OV-3 ovarian it was 76.6%; in the assay with IGROV1 ovarian, 63.5%; in the assay with OVCAR-3 ovarian, 60.9%. In addition, the growth was 81.5% in the assay on HS 578T breast; 41.2% in the assay with NCI/ADR-RES ovarian; 85.7% with T-47D breast; 76.8% in the assay on BT-549 breast; -7.15% (active) in the assay on MDA-MB-435 melanoma; 52.3% in the assay on SW-620 colon. For the same compound, the growth in the assay with MCF7 breast was 50.6%; in the assay on HCT-116 colon it was 60.8%; with HCC-2998 colon, 74.6%; in the assay with KM12 colon it was 48.5%.
As to `Oc1ccccc1-c1nnc(Cn2c(Cc3cccc4ccccc34)nc3ccccc32)o1`, the growth is 101% in the assay on OVCAR-8 ovarian; 96.8% in the assay with OVCAR-5 ovarian; 99.2% in the assay on OVCAR-4 ovarian; 98.7% with SK-OV-3 ovarian; 111% with IGROV1 ovarian; 101% with OVCAR-3 ovarian. Also, the growth with HS 578T breast is 99.5%; in the assay on NCI/ADR-RES ovarian it was 93.8%; with T-47D breast it was 89.6%; in the assay on BT-549 breast, 101%; with MDA-MB-435 melanoma, 111%; in the assay with SW-620 colon, 103%. Besides, the growth is 102% with MCF7 breast, 100% in the assay on HCT-116 colon and 98.8% in the assay with KM12 colon.
Consider `CCc1ccc(Nc2cc(C)nc3nc(C)nn23)cc1`, for which the growth with RPMI-8226 leukemia is -35.2% (active); with OVCAR-8 ovarian, -69.2% (active); in the assay on OVCAR-5 ovarian it was 26.4%; in the assay on OVCAR-4 ovarian it was -13.1% (active); with SK-OV-3 ovarian, 38.3%; with IGROV1 ovarian it was 32.8%. The growth was -92.2% (active) in the assay on OVCAR-3 ovarian; 50.8% in the assay on HS 578T breast; -29.5% (active) in the assay with NCI/ADR-RES ovarian; -68.3% (active) in the assay with T-47D breast; 40.7% in the assay with BT-549 breast; -97.2% (active) in the assay on MDA-MB-435 melanoma. The growth with SW-620 colon is -68.9% (active); in the assay on MCF7 breast it was -92% (active); with HCT-116 colon it was -90.7% (active); in the assay on KM12 colon it was 3.49% (active).
Consider `Cc1ccccc1C1=N[C@@H](Cc2ccccc2)C(=O)c2c(nc3ccccn23)N1`, for which the growth is 98.4% with RPMI-8226 leukemia; 92.8% in the assay on OVCAR-8 ovarian; 101% with OVCAR-5 ovarian; 98.7% with OVCAR-4 ovarian; 111% in the assay with SK-OV-3 ovarian; 108% in the assay on IGROV1 ovarian. Also, the growth in the assay on OVCAR-3 ovarian was 108%; in the assay on HS 578T breast it was 102%; in the assay with NCI/ADR-RES ovarian, 95.6%; with T-47D breast it was 104%; with BT-549 breast, 96.9%; with MDA-MB-435 melanoma it was 98.8%. Also, the growth with SW-620 colon was 103%; with MCF7 breast, 84.9%; with HCT-116 colon it was 86.9%; in the assay on HCC-2998 colon it was 99.9%; in the assay on KM12 colon, 108%.
